# Bioassay records: PubChem, National Center for Advancing Translational Sciences (NCATS)
# Hits are enriched below; roughly 15% of the tested compounds scored in any of these assays.
# Gal4-VP16 FLuc: Gal4-VP16 reporter inhibition counter-screen. Potency, µM (highest dose often 53.6 µM), for the others: at the highest dose activity, negative = inhibition, hits mostly inhibitors. Drosophila S2 Gal4-VP16 UAS-luciferase, luminescence, 20 h. AID 2546. hit rate 3.5% among 310,000;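 also: Gal4-VP16 expression switched on by copper sulfate through the metallothionein promoter; nearly all actives have a fitted effect of over 50% in size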
# DT40 TDP1 no CPT: qHTS for Inhibitors of human tyrosyl-DNA phosphodiesterase 1 (TDP1): qHTS in cells in absence of CPT. DT40 Tdp1-/- hTDP1 cells, no CPT, ATP luminescence, 48 h. hit rate 15% among 420,000. Potency, µM (titrated, usually from 46.2 µM), inactives show at the highest dose activity change, negative = growth inhibition, most hits filed as inhibitors. AID 686978, 2013; also: nearly all actives have a fitted effect of over 55% in size
#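 Readout: luminescence from CellTiter-Glo after 30 min in the dark at RT. Cells: DT40 Tdp1-/- with stable hTDP1, 400/well. Exposure: compounds alone, ≥48 hr, 37 °C.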
# DT40 TDP1 CPT: growth inhibition of DT40 Tdp1-/-;hTDP1 cells with camptothecin (screen for TDP1 inhibitors). chicken DT40 Tdp1-/-;hTDP1 cells + 20 nM CPT, ATP luminescence, 48 h. Potency, µM (series often up to 46.2 µM), inactives show at the highest dose activity change, negative = growth inhibition, most hits filed as inhibitors. hit rate 12% among 420,000; also: nearly all actives have a fitted effect of over 55% in size
#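 Cell growth measured by CellTiter-Glo luminescence after a minimum 48 h, 37 C compound exposure with 20 nM CPT in Tdp1-knockout DT40 cells stably expressing hTDP1, seeded 400/well; qHTS titration format.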
# ALOX12 inh: blocks human arachidonate 12S-lipoxygenase; purified 12hLO, xylenol orange hydroperoxide absorbance; AID 1671190; hit rate 1.1% among 580,000; Potency, µM (series often up to 108 µM), for inactives: top-dose activity change, negative = inhibition, most hits filed as inhibitors; P18054
#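 Purified human 12hLO (150 nM final) in 25 mM Hepes, 0.01% Triton X-100, pH 7.0 was preincubated 15 min at room temperature with compound. Then 40 uM arachidonic acid was added, 30 min. Hydroperoxide was read by Fe-XO absorbance ratio 573/405 nm.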
# RORg inh: ROR gamma (mouse) transcription inhibition; AID 2551; hit rate 5.4% among 310,000; Potency, µM (titrated, usually from 53.6 µM), for the others: at the highest dose activity change, negative = inhibition, actives largely listed as inhibitors; Drosophila S2 Gal4-RORgamma UAS-luciferase reporter, 20 h; P51450; also: nearly all actives have a fitted effect of over 60% in size
# Target sequence (P51450 whole entry, looked up, the tested form may be a part): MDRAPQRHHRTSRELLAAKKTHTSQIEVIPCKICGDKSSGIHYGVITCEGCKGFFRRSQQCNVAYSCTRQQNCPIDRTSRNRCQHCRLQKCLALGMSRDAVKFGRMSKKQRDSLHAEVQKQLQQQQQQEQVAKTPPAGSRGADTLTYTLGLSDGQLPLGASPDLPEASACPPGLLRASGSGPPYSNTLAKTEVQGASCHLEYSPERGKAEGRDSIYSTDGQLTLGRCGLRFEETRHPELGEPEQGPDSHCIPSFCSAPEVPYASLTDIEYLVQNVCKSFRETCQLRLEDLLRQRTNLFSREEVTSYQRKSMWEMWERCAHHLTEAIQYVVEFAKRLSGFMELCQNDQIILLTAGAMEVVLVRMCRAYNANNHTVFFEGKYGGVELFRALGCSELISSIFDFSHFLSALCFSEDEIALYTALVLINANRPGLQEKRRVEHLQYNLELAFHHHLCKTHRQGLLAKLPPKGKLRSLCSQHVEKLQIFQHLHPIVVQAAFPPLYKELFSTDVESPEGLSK
#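 Schneider cells (Drosophila), stable Gal4 DBD–ROR gamma + UAS-luc; 1 hr cmpd preincubation; Cu2+ induction 700 uM final; 20 hr ambient; luminescence.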
# ELG1 DNA repair: ELG1-dependent DNA repair inhibition; Potency, µM (highest dose often 46.1 µM), without a hit: top-dose activity change, negative = inhibition, hits mostly inhibitors; HEK293T ELG1-luciferase reporter, luminescence, 16 h; DNA damage induced by 5-fluorouridine; hit rate 2.3% among 330,000; also: nearly all actives have a fitted effect of over 55% in size
#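 Cells (2,000 per well) received 5-fluorouridine plus test compound or DMSO and were incubated 16 hr at 37 °C, 5% CO2. Luciferase activity was read by luminescence 30 min after ONE-Glo addition; signal suppression marked inhibition of damage-induced ELG1 function.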
# Numbers without * were called inactive; ? = inconclusive; . = no result shown; [ ] = dose if it differs, or a comment. Calls follow the shape of the dose curve; as a rule, active = well fitted curve in the direction sought with a large enough effect; inconclusive = small, poorly fitted or top-dose-only effect, or another doubt; inactive = no such curve, though single readings can be large; an effect the other way counts as inactive or inconclusive. % is scaled to controls: 0 for no effect and ±100 for the full control effect; potency is read from the fitted curve at half-maximal effect.
SMILES,Gal4-VP16 FLuc,DT40 TDP1 no CPT,DT40 TDP1 CPT,ALOX12 inh,RORg inh,ELG1 DNA repair
O=C(NCc1ccco1)c1ccc(Cn2c(SCc3ccccc3)nc3cccnc32)cc1,.,26µM*,4.1µM*,-11%,.,.
CCc1ccc(-c2nn(Cc3ccccc3)cc2C(=O)N2CCN(CCO)CC2)cc1,.,.,.,21%,.,.
CC(=O)N1c2ccc(S(=O)(=O)N3CCC(C(=O)N4CCN(c5cccc(C(F)(F)F)c5)CC4)CC3)cc2CC1C (stereo not drawn),?,2.3µM*,8.2µM*,-8%,?,?
Cc1nn(C)cc1CNC(=O)c1ccc(F)cc1,-7%,-21%,-6%,-9%,-9%[10 µM],?
Cc1c(Cc2ccccc2)c(=O)oc2c(O)c(O)ccc12,-2%,?,-18%,4µM*,-7%,-14%
CCn1cc(C(=O)O)c(=O)c2cc(F)c(N3CCN(C(=S)NC(=O)c4cc(OC)cc(OC)c4)CC3)cc21,6.3µM*,?,?,2%,2.5µM*,?
CCOc1ccc(NC(=S)Nc2ccc(F)cc2)cc1,?,?,?,?,13µM*,27%
COc1ccccc1N1CCN(c2nc3ccccc3nc2C(C#N)C(=O)OC(C)C)CC1 (stereo not drawn),.,21µM*,?,?,6%[0.365 µM],?
CCS(=O)(=O)Nc1cccc(C2=NN(S(=O)(=O)c3ccccc3)C(c3ccccc3C)C2)c1 (stereo not drawn),.,.,.,4%,.,.
O=S(=O)(c1ccc(Cl)cc1)c1nnn2c1nc(N1CCCCC1)c1sccc12,.,16µM*,21µM*,-7%,.,.
O=C(N/N=C/c1cccc(I)c1)c1cccs1,.,.,.,19%,.,.
O=C(Nc1ccc(Cl)c(C(F)(F)F)c1)c1ccncc1,22%,15µM*,?,-8%,-3%,7%
COc1cccc(-c2cccc(-c3nc(C(=O)NCc4ccc5c(c4)OCO5)cc4c3[C@H](CCO)N(S(=O)C(C)(C)C)C4)c2)c1 (stereo partly drawn),.,?,?,28µM*,.,.
CN(C)S(=O)(=O)c1cccc(NC(=O)c2cc(-c3cccs3)nc3ccccc23)c1,-5%,10µM*,?,-22%,26%,7.3µM*
COc1ccc(-c2cc(NC=O)c3ncc(-c4cccc(C(=O)NCCN(C)C)c4)n3c2)cn1,.,?,?,-5%,.,.
O=C(CCS(=O)(=O)c1ccccc1)N(CCCN1CCOCC1)c1nc2ccccc2s1,.,3.7µM*,5.2µM*,-29%,.,?
COc1ccccc1N1CCN(C(=S)NC(=O)c2ccc([N+](=O)[O-])cc2)CC1,.,21µM*,21µM*,-10%,.,.
O=[N+]([O-])c1ccc(S(=O)(=O)N2CCN(c3nc(-c4cccs4)nc4ccccc34)CC2)cc1,.,-9%,-1%,.,.,.
CC(C)(C)CN1C(N)=NC[C@@H]1Cc1ccccc1,.,-27%,-2%,-1%,.,.
COc1ccc2nc(SC3CC(=O)N(c4cccc5ccccc45)C3=O)nc(C)c2c1 (stereo not drawn),.,.,.,1%,.,.
C[n+]1c(/C=C/c2ccc(F)cc2)ccc2ccccc21,.,2.5µM*,3.5µM*,.,.,.
CCOC(=O)c1nn(-c2cc(C(=O)OC)cc(C(=O)OC)c2)cc1O,-6%,-11%,-7%,6%,7%,-20%
CCc1ccc(CN2CCCC(c3nnc(Cn4ccnc4)n3C)C2)nc1 (stereo not drawn),.,.,.,85%,.,.
CC(C)(C)c1ccc(C(=O)O/N=C(\N)c2ccccc2)cc1,6.3µM*,13µM*,?,1%,1.1µM*,?
O=C(Oc1ccc(Cl)cc1)C1CCCC(C(=O)Oc2ccc(Cl)cc2)C1 (stereo not drawn),.,.,.,14%,.,.
SMILES,Gal4-VP16 FLuc,DT40 TDP1 no CPT,DT40 TDP1 CPT,ALOX12 inh,RORg inh,ELG1 DNA repair
CC(=O)N1CCC(N2C[C@@H](F)[C@@H](OCc3nc4ccccc4o3)C2)CC1,.,.,.,70%[176 µM],.,.
Cc1ccc(NC(=O)C2CCCN(S(=O)(=O)c3cccc4nsnc34)C2)cc1C (stereo not drawn),.,18µM*,?,-17%,.,.
Oc1ccc(-c2cn3ccccc3n2)cc1O,-24%,13µM*,26µM*,-158%,-40%,?
COc1cc2c(=O)n(Cc3ccccc3)c(=O)n(CC(=O)NCCc3ccccc3)c2cc1OC,13%,15µM*,7.3µM*,28%,-5%,2%
O=C1c2ccccc2C(c2nnnn2-c2ccc3c(c2)OCCO3)N1Cc1ccc2c(c1)OCO2 (stereo not drawn),.,16µM*,18µM*,-2%,.,.
CCOc1ccc(C(C)=O)c2ccccc12,.,.,.,-8%,.,.
CCC(C)NC(=O)CCNC(=O)N1CCn2c1nc1ccccc12 (stereo not drawn),.,.,.,1%,.,.
CC(C)C[C@@H](CN1CCCC1CN1C(=S)NC[C@@H]1Cc1ccc(O)cc1)N1C[C@H](Cc2ccc(O)cc2)N(CC2CCCCC2)C1=S (stereo partly drawn),.,15µM*,21µM*,?,.,.
Cc1cc2nc(-c3ccccc3Br)n(/C=C(\c3ccccc3)n3c(=O)[nH]c4ccccc43)c2cc1C,.,23µM*,16µM*,-9%,.,.
Cc1ccc(-n2c(Cc3ccccc3)nnc2SCc2nc(-c3cccs3)no2)cc1,.,?,?,-29%,.,.
COC(=O)c1[nH]c2cc(C)ccc2c1NC(=O)CN1CCc2cc(OC)c(OC)cc2C1,-3%[0.365 µM],?,?,.,19%,15µM*
Fc1ccc(/C=N/n2c(C3CCCCC3)n[nH]c2=S)cc1,7.9µM*,0%,0%,?,3.5µM*,?
CN(C)S(=O)(=O)c1cccc(NC(=O)COC(=O)c2cn(-c3ccccc3)nc2-c2ccccc2)c1,-9%,21µM*,?,4%,?,?
COc1ccc2c(c1)c(CC(=O)OC(C)C(=O)N(C)C)c(C)n2C(=O)c1ccc(Cl)cc1 (stereo not drawn),-6%,15µM*,21µM*,-6%,16%,-15%
COc1cc(NC(=O)n2ncc3cc(Cl)ccc32)cc(OC)c1OC,.,.,.,-7%,.,.
Cc1cc2ccccc2cc1CN1CCOCC1,-7%,-5%,1%,-26%,-11%,?
COc1ccccc1N1CCN(C(=O)CCS(=O)(=O)c2cc(Br)cc3c2N(C(=O)C2CC2)CC3)CC1,.,?,16µM*,-6%,.,.
CCC(=O)NC(c1ccc(N(C)C)cc1)c1c(O)ccc2ccccc12 (stereo not drawn),-9%[10 µM],?,-26%,-3%,-5%,?
CCOC(=O)c1c(Nc2ccc(OC)cc2)n[nH]c1C,.,.,.,3%,.,.
COc1ccc(Cc2c(C)nn(-c3nc(CC(=O)Nc4ccccc4)cs3)c2C)cc1,.,.,.,37%,.,.
CCCN1CCN(CCCNc2nc(-c3ccc(OC)cc3)nc3ccccc23)CC1,.,.,.,14%,.,.
CC(=O)c1ccc(N2CCN(C(=O)Nc3ccc(F)cc3)CC2)cc1,-4%,.,.,.,23%,?
